According to paper PMC4336329 (PLoS ONE, 2015):
In all, about 310,000 compounds went through this assay and about 14,000 (4.5%) showed an effect of 50% or more. The effect is printed as a negative number. The list comes from a sample in which strong results are over-represented; it also holds similar structures and randomly drawn compounds.

target: human ether-à-go-go-related gene (hERG) potassium channel (human, UniProt Q12809); test: primary screen, population patch clamp on CHO cells stably expressing hERG; higher = less effect of the substance
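Note: peak tail current of the secondary pulse compared with the same well before compound.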

Chain of human ether-à-go-go-related gene (hERG) potassium channel (Q12809 whole entry, looked up): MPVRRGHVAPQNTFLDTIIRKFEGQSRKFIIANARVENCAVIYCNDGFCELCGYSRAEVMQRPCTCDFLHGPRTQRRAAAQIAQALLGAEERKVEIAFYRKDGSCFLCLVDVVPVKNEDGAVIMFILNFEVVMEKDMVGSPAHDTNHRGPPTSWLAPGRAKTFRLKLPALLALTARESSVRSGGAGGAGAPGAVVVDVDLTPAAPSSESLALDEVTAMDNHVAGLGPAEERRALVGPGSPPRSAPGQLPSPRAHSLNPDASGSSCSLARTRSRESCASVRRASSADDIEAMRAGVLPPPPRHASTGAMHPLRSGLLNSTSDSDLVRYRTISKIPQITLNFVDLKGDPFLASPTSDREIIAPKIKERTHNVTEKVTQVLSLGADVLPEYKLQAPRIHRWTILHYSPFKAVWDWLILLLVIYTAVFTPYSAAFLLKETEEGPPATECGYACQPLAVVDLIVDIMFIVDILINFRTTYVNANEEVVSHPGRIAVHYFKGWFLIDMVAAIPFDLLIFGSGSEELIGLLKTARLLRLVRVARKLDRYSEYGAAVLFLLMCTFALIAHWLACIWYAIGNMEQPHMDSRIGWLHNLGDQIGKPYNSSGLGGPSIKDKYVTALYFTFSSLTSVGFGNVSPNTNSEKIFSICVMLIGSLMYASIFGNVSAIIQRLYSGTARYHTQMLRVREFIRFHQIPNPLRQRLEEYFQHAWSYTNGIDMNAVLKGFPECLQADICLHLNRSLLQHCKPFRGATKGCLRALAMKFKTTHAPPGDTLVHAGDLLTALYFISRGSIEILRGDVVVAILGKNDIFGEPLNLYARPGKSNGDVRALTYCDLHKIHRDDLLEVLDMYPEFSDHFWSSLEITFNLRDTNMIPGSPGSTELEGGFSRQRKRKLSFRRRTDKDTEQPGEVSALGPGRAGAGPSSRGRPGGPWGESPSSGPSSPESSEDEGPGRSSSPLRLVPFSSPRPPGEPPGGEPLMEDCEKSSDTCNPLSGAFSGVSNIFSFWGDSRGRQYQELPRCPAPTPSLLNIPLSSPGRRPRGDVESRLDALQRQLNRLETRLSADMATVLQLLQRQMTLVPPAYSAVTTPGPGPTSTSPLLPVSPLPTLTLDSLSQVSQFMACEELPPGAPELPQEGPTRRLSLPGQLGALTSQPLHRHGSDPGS

Compared with `O=C(Nc1ccncc1)c1ccc([N+](=O)[O-])cc1Cl`, `O=C(/C=C/c1ccccc1Cl)Nc1ccncc1` is lower in “hERG current change (%, negative = inhibition) at 10uM” value: -3.15% for the first, -3.65% for the second.

Going from `O=C(O)C1CC=C(Cl)CC1C(=O)NCc1ccccc1` (centres unmarked) to `O=C(NCc1cccnc1)C1CCN(C(=O)c2ccc(Cl)cc2Cl)CC1`, the “hERG current change (%, negative = inhibition) at 10uM” value falls from 6.61% to -10.8%.

Compared with `COc1ccc(C(=O)NC2=C(C#N)CCC2)cc1OC`, `COC(=O)[C@H](CCSC)NC(=O)Nc1ccc(OC)c(Cl)c1` is lower in “hERG current change (%, negative = inhibition) at 10uM” value: 9.08% for the first, -6.64% for the second.

Going from `NC(=O)NC(CC(=O)N1CCc2ccccc2C1)c1ccc(Cl)cc1` (centres unmarked) to `O=C(O)CCC(=O)N1CCc2cc(S(=O)(=O)NC3CCCc4ccccc43)ccc21` (centres unmarked), the “hERG current change (%, negative = inhibition) at 10uM” value falls from 2.09% to -5.02%.

Going from `COC(=O)[C@H](CCSC)NC(=O)Nc1ccc(C)c(C)c1` to `COC(=O)[C@H](CCSC)NC(=O)Nc1ccc(C)cc1`, the “hERG current change (%, negative = inhibition) at 10uM” value rises from -83.6% to 11.6%.

First: CC(C)(Oc1ccc(Cl)cc1)C(=O)N(Cc1ccccc1)c1ccccn1
Second: O=C(COc1ccc(Cl)cc1)N(Cc1ccccc1)c1ccccn1
The “hERG current change (%, negative = inhibition) at 10uM” value of the first is higher: -7.15% for the first, -36% for the second.

Compared with `CCCCCCCCCCCCCCCC[N+](C)(C)CCN(Cc1ccc(OC)cc1)c1ncccn1.[Br-]`, `CC[N+](C)(C)CCN(Cc1ccc(Cl)cc1)c1ccccn1.[Br-]` is higher in “hERG current change (%, negative = inhibition) at 10uM” value: -75% for the first, -68.6% for the second.

First: CCCCCc1ccc(-c2ccc(OC)cc2)nc1
Second: CCn1c(CNC(=O)Cc2ccc(OC)cc2)nnc1SCC(=O)Nc1nccs1
The “hERG current change (%, negative = inhibition) at 10uM” value of the first is higher: 19.7% for the first, -5.75% for the second.

Compared with `C[N+](C)(C)CCN(Cc1ccc(Cl)cc1)c1ccccn1.[I-]`, `CN(C)CCN(Cc1ccc(Cl)cc1)c1ccccn1.Cl` is lower in “hERG current change (%, negative = inhibition) at 10uM” value: -14.4% for the first, -74.4% for the second.

First: CN(C)CCN(Cc1ccccc1)c1ccccn1.Cl
Second: COc1ccc(CN(CCN(C)C)c2ccccn2)cc1.O=C(O)/C=C\C(=O)O
The “hERG current change (%, negative = inhibition) at 10uM” value of the first is lower: -48.6% for the first, -38.5% for the second.

First: Nc1nc(-c2ccco2)nn1C(=O)CCc1ccccc1
Second: O=C(Cc1ccccc1)NCc1nc2ccccc2[nH]1
The “hERG current change (%, negative = inhibition) at 10uM” value of the first is higher: -0.902% for the first, -6.31% for the second.

First: CCCOc1ccccc1C(=O)N1CCNC(=O)C1CC(=O)OC(C)C (centres unmarked)
Second: COc1cccc(CN2CCNC(=O)C2CC(=O)NCCCn2ccnc2)c1 (centres unmarked)
The “hERG current change (%, negative = inhibition) at 10uM” value of the first is lower: 0.716% for the first, 37.2% for the second.

Compared with `CCOC(=O)N1CCN(S(=O)(=O)c2cc(Cl)c(OC)cc2Cl)CC1`, `CCOC(=O)N1CCN(C(=O)COC(=O)CSc2cc(C)c(Br)cc2C)CC1` is lower in “hERG current change (%, negative = inhibition) at 10uM” value: 4.96% for the first, -38.5% for the second.

Going from `CCN(CC)S(=O)(=O)c1ccc2[nH]c(=O)cc(C(=O)NCC3CCCO3)c2c1` (centres unmarked) to `CN(C)S(=O)(=O)c1ccc(Cl)c(C(=O)NC2CCCCCCC2)c1`, the “hERG current change (%, negative = inhibition) at 10uM” value rises from -10.3% to 7.33%.

Compared with `COc1ccc(NC(=O)c2ccc(NC(=O)COC(=O)CC(NC(=O)c3ccccc3Cl)c3ccccc3)cc2)cc1` (centres unmarked), `COc1ccc(C(=O)NCCc2nnc(SCC(=O)Nc3ccccc3C(C)C)n2C)cc1` is lower in “hERG current change (%, negative = inhibition) at 10uM” value: -2.55% for the first, -13.3% for the second.

Going from `CCC(=O)Nc1nc(CC(=O)Nc2ccccc2)cs1` to `CCCC(O)(CCC)C(=O)NNc1ccccc1`, the “hERG current change (%, negative = inhibition) at 10uM” value falls from 18.2% to 12.4%.

Compared with `COc1ccc(CC(=O)N2CCN(c3ccccn3)CC2)cc1`, `O=C(COc1ccccc1Br)N1CCN(C(=O)c2ccco2)CC1` is lower in “hERG current change (%, negative = inhibition) at 10uM” value: 7.79% for the first, -31.3% for the second.

Going from `CCCCc1nnc(SCC(=O)Nc2nccs2)n1CC` to `CCn1c(COc2ccc(C(C)C)cc2)nnc1SCC(=O)Nc1nccs1`, the “hERG current change (%, negative = inhibition) at 10uM” value falls from 4.93% to -7.75%.

Compared with `Cn1c(CNC(=O)c2ccco2)nnc1SCC(=O)Nc1ccc(Br)cc1F`, `CCn1c(CNC(=O)c2ccco2)nnc1SCC(=O)Nc1ccc(Br)cc1F` is lower in “hERG current change (%, negative = inhibition) at 10uM” value: -43.4% for the first, -54.8% for the second.

Compared with `CCn1c(CNC(=O)c2ccco2)nnc1SCC(=O)Nc1cc(F)ccc1C`, `CCn1c(CNC(=O)c2ccco2)nnc1SCC(=O)Nc1cc(C)c(C)cc1Br` is lower in “hERG current change (%, negative = inhibition) at 10uM” value: -0.0602% for the first, -16.6% for the second.

Going from `CCn1c(CNC(=O)COc2ccc(C(C)C)cc2)nnc1SCC(=O)Nc1cc(F)ccc1C` to `CCn1c(CNC(=O)COc2ccc(C(C)C)cc2)nnc1SCC(=O)Nc1ccccc1F`, the “hERG current change (%, negative = inhibition) at 10uM” value rises from -65.7% to -60.1%.

Compared with `CCn1c(CCCOc2ccc(Cl)cc2Cl)nnc1SCC(=O)Nc1cc(F)ccc1C`, `CCn1c(CCNC(=O)c2ccc(OC)cc2)nnc1SCC(=O)Nc1ccccc1F` is lower in “hERG current change (%, negative = inhibition) at 10uM” value: -13.1% for the first, -22.7% for the second.

Going from `CCn1c(CNC(=O)COc2ccc(C(C)C)cc2)nnc1SCC(=O)Nc1ccccc1C(C)C` to `CCn1c(CNC(=O)COc2ccc(C(C)C)cc2)nnc1SCC(=O)Nc1ccccc1`, the “hERG current change (%, negative = inhibition) at 10uM” value rises from -55.1% to -54.2%.

Going from `CCn1c(CNC(=O)COc2c(C)cccc2C)nnc1SCC(=O)Nc1nccs1` to `CCn1c(CNC(=O)COc2ccc(C(C)C)cc2)nnc1SCC(=O)Nc1ccc(F)cc1`, the “hERG current change (%, negative = inhibition) at 10uM” value rises from -51.8% to -49.4%.

Compared with `O=C(Cn1nnc(-c2ccncc2)n1)N1CCc2ccccc21`, `O=C(NCCc1ccncc1)Nc1cccc(Cl)c1` is lower in “hERG current change (%, negative = inhibition) at 10uM” value: 15.2% for the first, -3.75% for the second.

Going from `CCCc1nc2oc3c(NCc4ccccn4)ncnc3c2c2c1COC(C)(C)C2` to `CC1(c2nnc(Cc3ccccc3)o2)CC(c2cccnc2)=NO1` (centres unmarked), the “hERG current change (%, negative = inhibition) at 10uM” value rises from -17.8% to 3.26%.

First: Cc1cc(=O)[nH]c(/N=C(\N)Nc2cccc3ccccc23)n1
Second: CCn1c(Cc2ccccc2)nnc1SCC(=O)Nc1ccccc1F
The “hERG current change (%, negative = inhibition) at 10uM” value of the first is higher: 11.5% for the first, -5.46% for the second.

First: NNC(=O)c1ccc(COCC(F)(F)C(F)F)cc1
Second: COc1ccccc1CNC(=O)COC(=O)Cc1ccc(F)cc1
The “hERG current change (%, negative = inhibition) at 10uM” value of the first is higher: 14.5% for the first, 8.81% for the second.

Going from `CC(NC(=O)c1cc2cc(Cl)ccc2oc1=N)c1ccccc1` (centres unmarked) to `O=C(c1ccco1)c1cn[nH]c1-c1ccc(Cl)cc1O`, the “hERG current change (%, negative = inhibition) at 10uM” value falls from 7.55% to -8.52%.

Compared with `C#CCNC(=O)[C@H](Cc1ccc(C(=O)c2ccccc2)cc1)NC(=O)OC(C)(C)C`, `C/C(=N\NC(=O)CN(c1ccc(Oc2ccccc2)cc1)S(C)(=O)=O)C(C)(C)C` is lower in “hERG current change (%, negative = inhibition) at 10uM” value: 19.5% for the first, 7.07% for the second.

Going from `O=C(COC(=O)c1cc(S(=O)(=O)N2CCOCC2)cs1)c1ccccc1` to `O=C(CSc1ccccc1F)OCC(=O)N1CCN(C(=O)c2ccco2)CC1`, the “hERG current change (%, negative = inhibition) at 10uM” value falls from -0.734% to -27.2%.

Compared with `N#C/C(=C\c1cccnc1)c1nc2ccccc2[nH]1`, `CCOC(=O)CN1C(=O)C(O)(CC(=O)c2cccc(OC)c2)c2ccccc21` (centres unmarked) is higher in “hERG current change (%, negative = inhibition) at 10uM” value: -10.4% for the first, 5.13% for the second.

First: CCn1c(CNC(=O)COc2ccc(C(C)C)cc2)nnc1SCC(=O)NC1CCCCC1C (centres unmarked)
Second: CCOC(=O)c1[nH]c2ccccc2c1NC(=O)C1CCCC1
The “hERG current change (%, negative = inhibition) at 10uM” value of the first is lower: -16.8% for the first, 3.28% for the second.

Going from `Cc1ccc(N=C(NO)c2nonc2N)cc1` to `NC(=O)COC(=O)CSc1cccc2cccc(Cl)c12`, the “hERG current change (%, negative = inhibition) at 10uM” value rises from 10.1% to 14.8%.

Going from `Cc1cc(NC(=O)CSCC(=O)NCc2cccc(C(F)(F)F)c2)no1` to `Cc1cc(SCC(=O)N2CCN(C(=O)c3ccco3)CC2)c(C)cc1Br`, the “hERG current change (%, negative = inhibition) at 10uM” value falls from -18.7% to -62.3%.

First: [Cl-].c1ccc(C[n+]2c(-c3ccccc3)csc2Nc2ccccc2)cc1
Second: O=[N+]([O-])c1cccc(S(=O)(=O)Nc2ccc(S(=O)(=O)Nc3nccs3)cc2)c1
The “hERG current change (%, negative = inhibition) at 10uM” value of the first is higher: 19.6% for the first, 13.9% for the second.

Compared with `Cc1cc(SCC(=O)OCC(=O)N2CCN(C(=O)c3ccco3)CC2)c(C)cc1Br`, `Cc1cc(Br)ccc1SCC(=O)OCC(=O)N1CCN(C(=O)c2ccco2)CC1` is lower in “hERG current change (%, negative = inhibition) at 10uM” value: -50.2% for the first, -66.8% for the second.

Compared with `Cc1cc(SCC(=O)OCC(=O)N(C)C2CCS(=O)(=O)C2)c(C)cc1Br` (centres unmarked), `Cc1ccc(SCC(=O)OCC(=O)N(C)C2CCS(=O)(=O)C2)cc1C` (centres unmarked) is higher in “hERG current change (%, negative = inhibition) at 10uM” value: -73.1% for the first, -11.5% for the second.

Compared with `Cc1cccc(OCC(=O)OCC(=O)N2CCN(C(=O)c3ccco3)CC2)c1C`, `Cc1cc(C)c(OCC(=O)OCC(=O)N2CCN(C(=O)c3ccco3)CC2)c(C)c1` is higher in “hERG current change (%, negative = inhibition) at 10uM” value: -31.8% for the first, -30.4% for the second.

Going from `Cc1cc(Br)cc(Cl)c1OCC(=O)N1CCN(C(=O)c2ccco2)CC1` to `Cc1ccc(SCC(=O)OCC(=O)N2CCN(C(=O)c3ccco3)CC2)c(C)c1`, the “hERG current change (%, negative = inhibition) at 10uM” value rises from -63.3% to -41.6%.

Going from `O=C(CSc1cccc2cccc(Cl)c12)OCC(=O)N1CCN(C(=O)c2ccco2)CC1` to `NC(=O)c1ccc(SCC(=O)OCC(=O)N2CCN(C(=O)c3ccco3)CC2)c([N+](=O)[O-])c1`, the “hERG current change (%, negative = inhibition) at 10uM” value rises from -69.2% to 23.3%.

Going from `CN(C(=O)COC(=O)CSc1ccc(C(N)=O)cc1[N+](=O)[O-])C1CCS(=O)(=O)C1` (centres unmarked) to `CC(=O)N1CCN(C(=O)CSc2cc(C)c(Br)cc2C)CC1`, the “hERG current change (%, negative = inhibition) at 10uM” value rises from -11.4% to 3.18%.

Going from `O=C(NCC(c1ccco1)N1CCN(c2ccccc2)CC1)c1ccc2c(c1)OCO2` (centres unmarked) to `Nc1cc(N)nc(SCC(=O)N2CCN(C(=O)c3ccco3)CC2)n1`, the “hERG current change (%, negative = inhibition) at 10uM” value rises from -5.86% to 0.783%.
